In PubChem BioAssay (NCI) one finds growth data, which are given here for 14 compounds.

This is part of a sample that, as a whole, favours compounds with a hit. Of some 83,000 tested, about 20% had one in any assay.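 Assay: single dose, 48 h. Readout: percent growth (0 = no net growth; negative = cell death). Active: <10.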 A number with no mark means an inactive call. Activity calls are given as the source filed them.

Test systems include NCI-H23 lung; NCI-H226 lung; NCI-H322M lung; HOP-62 NSCLC; NCI-H460 lung; HOP-92 NSCLC; NCI-H522 lung; A549/ATCC NSCLC; 786-0 renal; COLO 205 colon.
Assay in all cases: NCI-60 one-dose screen, 48 h (100 = growth as untreated, 0 = no growth, -100 = all killed)
Common to all, as to conditions: 10 µM unless noted

Turning to `COC1=CC(=O)C(OC)=C(OC)C1=O`, the growth in the assay on NCI-H23 lung was 90.5%; in the assay with NCI-H226 lung, 86.7%; in the assay on NCI-H322M lung, 94.2%; with HOP-62 NSCLC, 92.6%; with NCI-H460 lung, 96.6%; with HOP-92 NSCLC, 109%. Moreover, the growth is 100% in the assay with NCI-H522 lung, 114% in the assay with A549/ATCC NSCLC, 93.4% with 786-0 renal and 114% with COLO 205 colon.
Take `COCCOc1ccc(-c2nc3ccc(-c4nc5ccc(N6CCN(C)CC6)cc5[nH]4)cc3[nH]2)cc1`: the growth was -4.24% (active) in the assay on NCI-H23 lung; -8.04% (active) with NCI-H226 lung; 17% in the assay with NCI-H322M lung; 14.2% with HOP-62 NSCLC; 35.9% with NCI-H460 lung; 26.4% in the assay on HOP-92 NSCLC. In addition, the growth with NCI-H522 lung was -41.9% (active); in the assay with A549/ATCC NSCLC it was 67.9%; with 786-0 renal, 26.8%; in the assay with COLO 205 colon, -10.9% (active).
Turning to `O=C(O)c1cn(C2CC2)c2cc(N3CCN(Cc4nc5c(cnn5-c5ccc([N+](=O)[O-])cc5)c(=O)[nH]4)CC3)c(F)cc2c1=O`, the growth was 101% in the assay on NCI-H23 lung; 94.8% with NCI-H226 lung; 99.1% in the assay with NCI-H322M lung; 103% with HOP-62 NSCLC; 105% in the assay with NCI-H460 lung; 112% in the assay with HOP-92 NSCLC. The growth with NCI-H522 lung is 95%; with A549/ATCC NSCLC it was 102%; with 786-0 renal, 98.9%; in the assay with COLO 205 colon, 112%.
In the case of `COc1ccc2nc3cc(Cl)ccc3c(N3CCN(c4ccnc(N5CCN(C)CC5)n4)CC3)c2c1`, the growth with NCI-H23 lung is 34.6%; in the assay on NCI-H226 lung it was 90.2%; with NCI-H322M lung it was 94.2%; in the assay with HOP-62 NSCLC, 73.4%; in the assay with NCI-H460 lung it was 64.7%; with HOP-92 NSCLC, 59.6%. Moreover, the growth with NCI-H522 lung was -60.4% (active); in the assay with A549/ATCC NSCLC it was 83.4%; in the assay with 786-0 renal, 78.9%; in the assay with COLO 205 colon, -45.3% (active).
Consider `CCCCCC(=O)N(CCCC)CCCC`, for which the growth was 107% with NCI-H23 lung; 99.7% with NCI-H226 lung; 89.4% in the assay with NCI-H322M lung; 104% in the assay on HOP-62 NSCLC; 110% in the assay with NCI-H460 lung; 91.7% in the assay on HOP-92 NSCLC. For the same compound, the growth with NCI-H522 lung was 97.6%; in the assay on A549/ATCC NSCLC it was 100%; in the assay with 786-0 renal, 104%; with COLO 205 colon, 125%.
In the case of `O=C(CCN1CCOCC1)Nc1ccc(Cn2nnc3c2C(=O)c2nnn(Cc4ccc(NC(=O)CCN5CCOCC5)cc4)c2C3=O)cc1`, the growth was -20.9% (active) with NCI-H23 lung; 86.5% in the assay with NCI-H226 lung; 10% in the assay on NCI-H322M lung; 70.9% in the assay on HOP-62 NSCLC; 13.3% in the assay with NCI-H460 lung; -20% (active) in the assay on HOP-92 NSCLC. Further, the growth was -28.9% (active) in the assay with NCI-H522 lung, 84.8% with A549/ATCC NSCLC, 98.5% in the assay on 786-0 renal and -73.8% (active) in the assay on COLO 205 colon.
Consider `COc1cccc(-c2nc3sccn3c2-c2ccnc(NCCCNS(=O)(=O)c3ccccc3)c2)c1`, for which the growth in the assay on NCI-H23 lung was 29.1%; in the assay on NCI-H226 lung, 32.6%; in the assay on NCI-H322M lung, 69.4%; in the assay on HOP-62 NSCLC, 62.2%; in the assay on NCI-H460 lung, 38.3%; in the assay on HOP-92 NSCLC it was 42%. Moreover, the growth in the assay with NCI-H522 lung was 27.9%; with A549/ATCC NSCLC, 29%; with 786-0 renal, 59.5%; with COLO 205 colon it was 37.7%.
For the compound `CC/C=C\C[C@H](O)C/C=C1/C(=O)C=C[C@@H]1C/C=C\CCCC(=O)NC`, the growth with NCI-H23 lung was -18.8% (active); in the assay on NCI-H226 lung, -41.1% (active); in the assay with NCI-H322M lung, 20.7%; in the assay with HOP-62 NSCLC it was -24.3% (active); in the assay with NCI-H460 lung, -49.9% (active); with HOP-92 NSCLC, 48.4%. Besides, the growth with NCI-H522 lung was -15.6% (active); in the assay with A549/ATCC NSCLC, -36.7% (active); with 786-0 renal, -39.1% (active); with COLO 205 colon, -25.2% (active).
For the compound `CCCCCCCCCCCCN1CCCC(C)C1` (stereo not given), the growth in the assay with NCI-H23 lung was 80.3%; in the assay on NCI-H226 lung, 85.3%; in the assay with NCI-H322M lung it was 87.2%; in the assay with HOP-62 NSCLC, 89.1%; in the assay with NCI-H460 lung, 106%; with HOP-92 NSCLC it was 73%. Moreover, the growth was 69.3% in the assay with NCI-H522 lung, 91.4% with A549/ATCC NSCLC, 85.9% in the assay on 786-0 renal and 82.2% in the assay with COLO 205 colon.
As to `Cc1cc(N/N=C/c2nc(-c3ccc(Cl)cc3)oc2C)c2cc(Br)ccc2n1`, the growth in the assay with NCI-H23 lung was 96.4%; in the assay with NCI-H226 lung, 92.9%; in the assay on NCI-H322M lung, 72.5%; in the assay on HOP-62 NSCLC it was 100%; in the assay with NCI-H460 lung, -47.4% (active); in the assay on HOP-92 NSCLC, 69.6%. For the same compound, the growth in the assay on NCI-H522 lung was -1.02% (active); in the assay on A549/ATCC NSCLC, 17.1%; with 786-0 renal, 24.6%; with COLO 205 colon, 91.6%.
In the case of `COc1cc(C2CC(=O)Nc3c2c(C)nn3-c2nc3ccccc3[nH]2)cc(OC)c1OC` (stereo not given), the growth in the assay on NCI-H23 lung is 99.6%; in the assay on NCI-H226 lung, 99.1%; in the assay on NCI-H322M lung, 103%; in the assay with HOP-62 NSCLC, 104%; with NCI-H460 lung it was 100%; with HOP-92 NSCLC, 89.8%. Besides, the growth was 94% with NCI-H522 lung, 97.7% with A549/ATCC NSCLC, 110% in the assay with 786-0 renal and 116% in the assay on COLO 205 colon.
As to `CCN(CC)Cc1cc(Nc2c3ccccc3nc3cc(Cl)ccc23)ccc1O`, the growth in the assay on NCI-H23 lung is -82.6% (active); in the assay on NCI-H226 lung, -47.5% (active); with NCI-H322M lung, -40.9% (active); in the assay on HOP-62 NSCLC it was -65.2% (active); with NCI-H460 lung, -73.6% (active); in the assay with HOP-92 NSCLC it was -33.1% (active). The growth is -80.8% (active) in the assay on NCI-H522 lung, -37.6% (active) with A549/ATCC NSCLC, -55.1% (active) in the assay with 786-0 renal and -100% (active) in the assay with COLO 205 colon.
On to `CCOC(=O)C(=Cc1ccccc1F)C(=O)OCC`, for which the growth in the assay with NCI-H23 lung is 99.2%; in the assay on NCI-H226 lung, 96.1%; with NCI-H322M lung, 94%; in the assay with HOP-62 NSCLC, 137%; with NCI-H460 lung, 105%; with HOP-92 NSCLC, 103%. In addition, the growth was 65.2% in the assay on NCI-H522 lung, 90.3% with A549/ATCC NSCLC, 104% in the assay on 786-0 renal and 115% in the assay with COLO 205 colon.
For the compound `CC(C)(C)n1cc(-c2ccnc(NCCCNS(=O)(=O)c3cccc4ccccc34)c2)c(-c2cccc(O)c2)n1`, the growth in the assay on NCI-H23 lung is 42.1%; in the assay with NCI-H226 lung it was 41%; in the assay with NCI-H322M lung, 43.4%; with HOP-62 NSCLC it was 47.7%; in the assay with NCI-H460 lung, 2.1% (active); in the assay with HOP-92 NSCLC, 37.7%. Moreover, the growth with NCI-H522 lung is 15.8%; in the assay on A549/ATCC NSCLC, 29.2%; in the assay with 786-0 renal, -0.248% (active); in the assay with COLO 205 colon it was -79.1% (active).
